Compound activity (PubChem)
Mtb bLac sens: beta-lactam sensitization of Mtb H37Rv; M. tuberculosis H37Rv growth with meropenem, percent inhibition; inhibition, % at 25 µM; 0.27% of 330,000 active; AID 434955; call rule not given here;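 note: growth measured after seven days incubation then overnight dye step; 0% = bacteria only wells and 100% = bacteria with antibiotic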
Rv3671c inh: inhibitors of M. tuberculosis serine protease Rv3671c; P9WHR9; inhibition, % at 5.96 µM; 0.048% of 320,000 active; in the data active = inhibition above about 38%;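 note: extracellular domain of Rv3671c used as enzyme; 0% = enzyme with DMSO and 100% = no enzyme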
Target sequence (P9WHR9 whole entry, looked up, the tested form may be a part): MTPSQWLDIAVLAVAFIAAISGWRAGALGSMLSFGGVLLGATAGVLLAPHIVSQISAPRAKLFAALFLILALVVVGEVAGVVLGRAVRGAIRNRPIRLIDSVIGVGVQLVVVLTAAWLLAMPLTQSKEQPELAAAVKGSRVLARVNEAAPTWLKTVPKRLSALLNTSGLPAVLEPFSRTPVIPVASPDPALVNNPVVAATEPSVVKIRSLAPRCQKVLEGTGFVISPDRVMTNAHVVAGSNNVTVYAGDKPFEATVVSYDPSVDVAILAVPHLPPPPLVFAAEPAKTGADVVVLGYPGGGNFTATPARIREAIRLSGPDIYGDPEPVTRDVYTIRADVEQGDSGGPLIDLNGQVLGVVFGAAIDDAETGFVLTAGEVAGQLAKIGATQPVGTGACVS
UGM FP inh: inhibitors of M. tuberculosis UDP-galactopyranose mutase. P9WIQ1. purified UGM, fluorescence polarization probe displacement. inhibition, % at 10 µM. 0.06% of 320,000 active; in the data active = inhibition above about 10%, passing the limit was not always enough; inconclusive = no clear call, values can overlap the other calls
Sa ugtP lethal: kills S. aureus RN4220 lacking UgtP; S. aureus RN4220 ugtP deletion, OD600 growth, 16 h; growth inhibition, % (test concentration not listed); 0.54% of 330,000 active; AID 1259309; in the data active = growth inhibition above about 68%;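 note: plate controls were untreated wells for no effect and antibiotic for full effect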
Mtb hypoxia inh: Mtb hypoxia fluorescent reporter inhibition. M. tuberculosis hypoxia-regulated fluorescent reporter, fluorescence. fluorescence inhibition, % (no concentration beside the values). 0.1% of 300,000 active; in the data active = fluorescence inhibition mostly above about 23%, no sharp cut-off; inactive = mostly below about 17%
Sa RN4220 lethal: kills Staphylococcus aureus RN4220; S. aureus RN4220 growth, OD600, 16 h; inhibition, % (no concentration beside the values); 0.33% of 330,000 active; in the data active = inhibition above about 85%;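 note: plate controls were untreated cells for no effect and reference antibiotic for full effect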
* marks the source's active call; other numbers are inactive results; ? = inconclusive; . = no result given. Sampled rows, rich in hits. Any-hit rate of the full collection: about 0.68%.

SMILES	Mtb bLac sens	Rv3671c inh	UGM FP inh	Sa ugtP lethal	Mtb hypoxia inh	Sa RN4220 lethal
CC1=C/C(=C\C=C(C#N)C#N)N(C)c2ccccc21	-1	-223	1	3	.	3
O=C1c2ccccc2C(=CC#Cc2ccccn2)N1c1ccccc1	.	.	.	33	6	-4
CCOC(=S)SCC(=O)Nc1nc(-c2ccc(Br)cc2)cs1	11	-29	-1	99*	12	-13
N=c1c2c(-c3ccccc3)c(-c3ccccc3)n(Cc3ccco3)c2ncn1CCO	42	-4	2	85*	6	0
Cc1ccc2c3c(cccc13)-c1ccccc1C2=O	22	-15	.	47	-1	2
Cc1cc(C(=O)c2ccc(Cl)cc2)c(NC(=O)CCl)s1	96	-14	-3	8	18	0
CCc1cc(C(=O)c2ccc(C)cc2)c(NC(=O)CCl)s1	97	-8	61*	22	17	4
COCc1nnc(NS(=O)(=O)c2ccc([N+](=O)[O-])cc2)s1	9	0	2	-5	65*	6
CN(C)c1ccc(N=Cc2nc(-c3ccccc3)oc2O)cc1	33	4	15*	6	.	9
CN(CC(=O)Nc1ccc(OC(F)(F)F)cc1)C(=O)/C=C/c1cc2c(cc1[N+](=O)[O-])OCO2	?	-1	0	-2	30*	2
Cc1ccc(S(=O)(=O)N2CCOCC2)cc1C(=O)OCC(=O)NC1CC1	-7	-9	2	10	33*	4
COC(=O)CSc1[nH]c2ccc(Br)cc2c1[N+](=O)[O-]	100	-3	1	-1	37*	7
CCC(/C=C1\Sc2ccc(OC)cc2N1CCO)=C\c1sc2ccc(OC)cc2[n+]1CCO	96	-459	0	96*	.	99*
CCOC(=O)COc1ccc2ccccc2c1/C=C/[N+](=O)[O-]	100	-12	-1	87*	10	81
CNc1cc(Cl)c2nonc2c1[N+](=O)[O-]	.	.	.	98*	.	94*
O=C1C2C(C(=O)N1N=Cc1cc([N+](=O)[O-])ccc1O)C1C=CC2C12CC2 (stereo not given)	.	.	.	81	3	93*
Oc1ccccc1-[n+]1c(-c2ccccc2)cc(-c2ccccc2)cc1-c1ccccc1	100	4	-1	.	.	.
N#Cc1c2ccccc2nc2ccccc12	95	1	-7	7	62*	21
CCN(CC)c1ccc2cc(S(=O)(=O)c3ccc(Cl)cc3)c(=O)oc2c1	7	-7	20*	-6	.	-2
CC=CC=NNC(=O)c1ccncc1	.	.	.	-2	.	7
Cc1nc2c(C)cccn2c1C(O)=C1C(=O)C(=O)N(CCN2CCOCC2)C1c1ccncc1 (stereo not given)	.	.	.	1	10	7
c1ccc(C[n+]2c(-c3ccccc3)csc2Nc2ccccc2)cc1	2	6	2	85*	9	-10
O=C(Nc1ccc(OC(F)F)cc1)Nc1cccc(C(F)(F)F)c1	85	-76	-1	90*	-1	82
CCn1cc(C(=O)O)c(=O)c2cc(F)c(N3CCN(C(=S)Nc4ccccc4OC)CC3)cc21	60	1	-2	99*	6	99*
Cc1cc(C)cc(NC(=S)Nc2ccc(Cl)c(Cl)c2)c1	84	0	-1	101*	13	100*
CC[C@@H](C)[C@H](NC(=O)Cc1c(C)c2cc3c(C)coc3c(C)c2oc1=O)C(=O)O	2	-4	1	-1	7	0
CN(C)c1ccc(C(=S)NC2CCCCC2)cc1	7	0	-1	19	1	7
O=C(Nc1nnc(-c2ccccc2Cl)o1)c1ccco1	94	3	0	-12	6	9
CC1CN(C(C)CO)C(=O)c2cc(NS(=O)(=O)c3ccccc3)ccc2OC1CN(C)C(=O)Nc1ccc(C(F)(F)F)cc1 (stereo not given)	.	.	.	0	7	0
CC(C)=CCC[C@](C)(O)C1CC[C@]2(C)C1C(O)CC1[C@@]3(C)CCC(OC4OC(CO)C(O)C(O)C4OC4OC(CO)C(O)C(O)C4O)C(C)(C)C3CC[C@]12C (stereo not given in full)	.	.	.	-22	6	2
